The record followed here is PubChem BioAssay AID1423 (NMMLSC, 2008).

Hit rate of the full screen: of about 220,000 compounds, about 750 (0.34%) were called active. Rule as the data show it: active = response below about 60% or above about 140%; inactive = in between. This excerpt belongs to a sample that is enriched for actives.

The target of this assay is Guanine nucleotide-binding protein G(o) subunit alpha (Homo sapiens) (UniProt P09471). Put plainly: RGS8-Galphao binding modulators, primary screen, biochemical, multiplexed bead flow cytometry (AID 1423).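 Also: Galphao activated as the GDP aluminium fluoride complex binding bead-coupled RGS8.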 The following applies: at 10 µM, actives lie on both sides. (In flow cytometry, cells or beads pass a laser one at a time.)
Guanine nucleotide-binding protein G(o) subunit alpha (Homo sapiens), sequence (P09471 whole entry, looked up): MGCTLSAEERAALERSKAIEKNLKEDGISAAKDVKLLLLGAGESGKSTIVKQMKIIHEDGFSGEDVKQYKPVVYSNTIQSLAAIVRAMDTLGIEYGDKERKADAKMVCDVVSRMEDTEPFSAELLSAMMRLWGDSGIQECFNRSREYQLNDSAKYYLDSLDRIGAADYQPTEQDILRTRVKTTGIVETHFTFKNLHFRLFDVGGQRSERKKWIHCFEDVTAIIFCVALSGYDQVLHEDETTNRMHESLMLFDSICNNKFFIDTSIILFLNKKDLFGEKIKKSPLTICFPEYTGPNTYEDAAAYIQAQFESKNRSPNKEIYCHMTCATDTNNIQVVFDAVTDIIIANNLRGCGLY
As to `Cc1ccc(NC(=O)CNCc2ccccn2)cc1S(=O)(=O)N(C)C`, the response (percent of control binding) was 97.7% (inactive).
As to `Cc1ccc(-n2c(O)c(C=Nc3ccc(S(=O)(=O)Nc4ncccn4)cc3)c3ccccc3c2=O)cc1C`, the response (percent of control binding) was 102% (inactive).
With `CCn1c(CSCc2c(Cl)cccc2Cl)n[nH]c1=S` the figure was 55.5% (active).
Next, `COc1ccc(-c2onc(C)c2-c2ccc3c(c2)OCCO3)c(O)c1`: 101% (inactive); `COc1ccccc1-n1cn[nH]c1=S`: 102% (inactive).
Take `Cc1cccc(C)c1NC(=O)Nc1ccccc1-n1ccnc1`: the response (percent of control binding) was 101% (inactive).
Regarding `NS(=O)(=O)c1ccc(CCNC(=O)c2ccc(Cl)cc2[N+](=O)[O-])cc1`, the response (percent of control binding) was 102% (inactive).
As to `COCCCN1C(=O)C(=O)/C(=C(/O)c2ccc3c(c2)CC(C)O3)C1c1cccnc1` (stereo unspecified), the response (percent of control binding) was 89.7% (inactive).
Next, `CCC(=O)N1CCC(C(N)=O)(N2CCCCC2)CC1`: 163% [activator] (active); `O=C(COC(=O)/C(=C/c1cccs1)c1cccs1)NCc1ccccc1Cl`: 85.8% (inactive).
With `COc1ccc(OC)c(/C=N/NC(=O)CSc2nnc(C)n2-c2ccccc2)c1` the figure was 95.2% (inactive); with `CC(C)NC(=O)c1ccc(Sc2ccccc2)c([N+](=O)[O-])c1`, 103% (inactive); with `CCCn1cc(SCC(N)=O)c2ccccc21`, 90.4% (inactive).
With `O=C(NC1CCCCC1)C1CCCN(S(=O)(=O)c2ccc(Br)s2)C1` (stereo unspecified) the figure was 96.9% (inactive).
With `Cn1c(=O)c2c(n(Cc3ccccc3)c1=O)NC(=O)C2CC(=O)N1CCc2ccccc2C1` (stereo unspecified), the response (percent of control binding) is 12.1% (active).
Consider `COC(=O)Nc1ncc(CN2CCCCC2)s1`, for which the response (percent of control binding) was 111% (inactive).
With `Cc1nc(N2CCOCC2)nc2c1CCCC2` the figure was 99.2% (inactive); with `O=C(Cc1c[nH]c2ccccc12)OCCOC(=O)Cc1c[nH]c2ccccc12`, 101% (inactive); with `CCCCN1CCNC1=S`, 99.3% (inactive).
For `COc1ccc(N=C(C)c2sc3ccccc3c2O)cc1`, the response (percent of control binding) is 97.2% (inactive).
With `COc1cc(OC)nc(NC(=O)CCl)n1` the figure was 100% (inactive).
Next, `Cc1ccc(C)c(NC(=O)c2ccc(OC(=O)c3ccco3)cc2)c1`: 102% (inactive); `O=C(CSc1nc2ccc(Nc3nc(N4CCOCC4)nc(N4CCOCC4)n3)cc2s1)NCc1ccco1`: 98.3% (inactive).
On to `O=C(CC1SC(=Nc2ccccc2F)N(CCN2CCOCC2)C1=O)Nc1ccc(F)cc1F` (stereo unspecified), for which the response (percent of control binding) is 97.3% (inactive).
Next, `N=C1C(=O)OCC1c1ccccc1NC(=O)CN1CCCCC1` (stereo unspecified): 100% (inactive); `C=CCn1c(Cn2nnc3ccccc32)nnc1SCC(=O)N/N=C/c1cc(Br)cc(OC)c1O`: 5.17% (active); `Cn1cc(-c2ccccc2)cc(C#N)c1=O`: 103% (inactive).
Next, `CCOC(=O)C1CCCN(C(=O)/C=C/c2ccc(OC)cc2)C1` (stereo unspecified): 100% (inactive).
As to `Nc1nnn(CC(=O)N/N=C/c2ccccc2)n1`, the response (percent of control binding) is 99.3% (inactive).
Consider `Cc1ccc(S(=O)(=O)N2CCN(C(=O)COC(=O)c3c(C)noc3C)CC2)c(C)c1`, for which the response (percent of control binding) is 103% (inactive).
For `O=C1C2C3C=CC(C4CC34)C2C(=O)N1c1nccs1` (stereo unspecified), the response (percent of control binding) is 101% (inactive).
With `COc1cc(C(=O)NCc2ccc(-n3cccc3)cc2)cc(OC)c1OC`, the response (percent of control binding) is 103% (inactive).
Next, `Cc1cc(C)n(CC(O)CN(c2ccccc2)S(=O)(=O)c2ccc3ccccc3c2)n1` (stereo unspecified): 15% (active); `CCOc1cc(NC(=O)c2ccccn2)c(OCC)cc1NC(=O)c1ccc(OC)cc1`: 103% (inactive).
Consider `CC(=O)c1cc2c(cc1NC(=O)CN1CCCCCC1)OCO2`, for which the response (percent of control binding) is 111% (inactive).
Next, `Cc1ccc(Cn2ccc(NC(=O)C3C4CCC(C4)C3C(=O)O)n2)cc1` (stereo unspecified): 102% (inactive).
For `CC(C)CCNC(=O)C1CCC(CNc2c(N3CCC(C)CC3)c(=O)c2=O)CC1` (stereo unspecified), the response (percent of control binding) is 99.2% (inactive).
Turning to `CCNC(=O)NC(=O)C(C)OC(=O)C1CCN(S(=O)(=O)c2ccccc2F)CC1` (stereo unspecified), the response (percent of control binding) is 106% (inactive).
With `COc1ccccc1-n1c(-c2cc(-c3ccco3)[nH]n2)n[nH]c1=S` the figure was 6.3% (active).
With `COc1ccc(CC(=O)n2nc(-c3cccnc3)nc2N)cc1` the figure was 101% (inactive).
Next, `CCOc1cc2[nH]c(=S)n(CCN3CCCCC3C)c(=O)c2cc1OCC` (stereo unspecified): 111% (inactive); `Cn1c(=NC(=O)c2ccco2)sc2cccc(F)c21`: 103% (inactive); `Nc1ccc(C(=O)OCC(=O)NC2CCCc3ccccc32)cc1[N+](=O)[O-]` (stereo unspecified): 101% (inactive).
With `Oc1ccc(-c2onc3ccc(Cl)cc23)cc1`, the response (percent of control binding) was 144% [activator] (active).
With `COc1cccc(C(=O)NNC(=O)c2ccccc2Br)c1` the figure was 107% (inactive).
Next, `CN(C)S(=O)(=O)c1cccc(NC(=O)COC(=O)/C=C/c2cccs2)c1`: 102% (inactive); `COc1cc(C2C(C(=O)c3ccc(C)o3)=C(O)C(=O)N2CCc2ccccc2)ccc1O` (stereo unspecified): 101% (inactive).
Turning to `OC(c1nc2ccccc2[nH]1)C(O)C(O)C(O)c1nc2ccccc2[nH]1` (stereo unspecified), the response (percent of control binding) was 100% (inactive).
Consider `Nc1ccc(C(=O)OCC(=O)NC2CCS(=O)(=O)C2)cc1[N+](=O)[O-]` (stereo unspecified), for which the response (percent of control binding) is 6.98% (active).
Next, `O=C(CCSc1ccccc1)N1CCN(c2ccccc2F)CC1`: 99.9% (inactive); `Cc1cc(=O)oc2cc(OCCC[n+]3ccccc3)ccc12`: 101% (inactive).
With `CC1=CC2=NC(=O)/C(=C/c3coc4ccccc4c3=O)C(=N)N2O1` the figure was 108% (inactive); with `COc1ccc(C(=O)COC(=O)COc2ccc(C)c(C)c2)cc1`, 102% (inactive); with `CN1CCN(C(CNS(=O)(=O)c2cccs2)c2cccnc2)CC1` (stereo unspecified), 10.6% (active).
As for `OC(c1ccccc1)c1nccn1Cc1ccccc1` (stereo unspecified), the response (percent of control binding) was 97.5% (inactive).
Regarding `COc1ccc(C(=O)NNS(=O)(=O)c2ccc(C)cc2)cc1`, the response (percent of control binding) was 101% (inactive).
Take `COc1cc(/C=C/C(=O)N2c3ccccc3Sc3ccc(C(F)(F)F)cc32)cc(OC)c1OC`: the response (percent of control binding) was 101% (inactive).
Next, `CCCC(=O)N=c1sc2cccc(F)c2n1C`: 37.2% (active); `O=S(=O)(c1ccc(Br)cc1)c1nc(-c2ccccc2)oc1NCc1cccnc1`: 103% (inactive); `CS(=O)(=O)N(Cc1ccccc1)c1ccc(C(=O)NN=C2CCCCCC2)cc1`: 103% (inactive).
For `Cc1ccc(NC(=O)/C(=C/c2ccc([N+](=O)[O-])cc2)NC(=O)c2ccccc2)cc1`, the response (percent of control binding) was 106% (inactive).
